One assay deals with TJP3. Kind of assay: pooled miR-30 sensor sort-seq; sequence = guide strand. To be noted: shRNA.
Sequence TCGTAGTCGCTGTTAACGCGGC returned a sensor-assay potency score (higher = more potent) of -0.824.

As to TTCTGGAATCTACTGAACTTTC, the sensor-assay potency score (higher = more potent) was -1.4.

In turn, TTGAGCTCCTGGTACCAGGTGT yielded a sensor-assay potency score (higher = more potent) of 0.444.

In turn, ATCGTCTTCATCCGAGTCCTGG yielded a sensor-assay potency score (higher = more potent) of -0.452.

In the case of TTCAGTGACAGGTTCTGGCTAG, the sensor-assay potency score (higher = more potent) worked out at 0.155.

Sequence TCTAGTTTGATGATCTTGGAGG yielded a sensor-assay potency score (higher = more potent) of -0.916.

TTCATCTGCACGTCCTGCCGTG: the sensor-assay potency score (higher = more potent) was -0.0273.

TACCACGTCAGATACAACCATG: the sensor-assay potency score (higher = more potent) was -1.34.

The sequence TACAACCATGGATCCACCGGGC gave a sensor-assay potency score (higher = more potent) of -0.563.

Sequence ATAGGTTCGCATGCTGTCCTGT returned a sensor-assay potency score (higher = more potent) of -0.0267.

For the sequence TTGACGCCAAACTCTTCGCTGT, the sensor-assay potency score (higher = more potent) was -0.592.

In turn, TAGAATGAGATCTCCTTCCTGC displayed a sensor-assay potency score (higher = more potent) of 0.597.

For another assay, the target named is TKT. The assay is described as above. The conditions noted are these: shRNA.
On to TTGAAGATCTCCGAGAAGGTGG, for which the sensor-assay potency score (higher = more potent) was determined as 0.421.

TTCTGGTAGATGTCCATCTGGT: the sensor-assay potency score (higher = more potent) is -0.51.

As for TTGATGTGGGGACTGACCGAAA, the sensor-assay potency score (higher = more potent) is -0.805.

TTTTTGCTCTGGATCTGGCTGT had a sensor-assay potency score (higher = more potent) of 0.312.

Regarding TTTCTTTCTTCAGCAGTTCGGC, the sensor-assay potency score (higher = more potent) was -0.762.

TTGTCCCCAACTTTGTAGCTGG came in with a sensor-assay potency score (higher = more potent) of -0.755.

On to TTGTCCAGCTTATAGATGCTGG, for which the sensor-assay potency score (higher = more potent) is -1.07.

On to TAGATGATGGCATTTTCTGGGC, for which the sensor-assay potency score (higher = more potent) was -0.904.

TCCTTTTTGAAGATCTCCGAGA returned a sensor-assay potency score (higher = more potent) of -0.964.

Regarding TTGCTCTTCAGGACCACCTTGG, the sensor-assay potency score (higher = more potent) is -0.197.

Consider TAAAAGACAGTTGATGTGGGGA, for which the sensor-assay potency score (higher = more potent) came to 0.52.

In turn, TTGTCGAAGTATTTGCCGGTGT displayed a sensor-assay potency score (higher = more potent) of -0.129.

The record behind these values is the OligoGym collection.
Note: reference of the scale not given here.
